Bioassay records: PubChem, Broad Institute
Vc quorum ag-1: induces V. cholerae light production without autoinducers. V. cholerae BH1578 lux reporter, luminescence, 6 h. activation, % at 18.7 µM. 350,000 tested, 0.16% active. AID 588436; in the data active = activation mostly above about 9.7%, no sharp cut-off
TcdB inh: blocks C. difficile toxin B glycohydrolase activity; inhibition, % at 9.99 µM; 350,000 tested, 0.24% active; P18177; TcdB glycohydrolase enzymatic assay, plate reader; AID 652162; in the data active = inhibition above about 10%
Target sequence (P18177 whole entry, looked up): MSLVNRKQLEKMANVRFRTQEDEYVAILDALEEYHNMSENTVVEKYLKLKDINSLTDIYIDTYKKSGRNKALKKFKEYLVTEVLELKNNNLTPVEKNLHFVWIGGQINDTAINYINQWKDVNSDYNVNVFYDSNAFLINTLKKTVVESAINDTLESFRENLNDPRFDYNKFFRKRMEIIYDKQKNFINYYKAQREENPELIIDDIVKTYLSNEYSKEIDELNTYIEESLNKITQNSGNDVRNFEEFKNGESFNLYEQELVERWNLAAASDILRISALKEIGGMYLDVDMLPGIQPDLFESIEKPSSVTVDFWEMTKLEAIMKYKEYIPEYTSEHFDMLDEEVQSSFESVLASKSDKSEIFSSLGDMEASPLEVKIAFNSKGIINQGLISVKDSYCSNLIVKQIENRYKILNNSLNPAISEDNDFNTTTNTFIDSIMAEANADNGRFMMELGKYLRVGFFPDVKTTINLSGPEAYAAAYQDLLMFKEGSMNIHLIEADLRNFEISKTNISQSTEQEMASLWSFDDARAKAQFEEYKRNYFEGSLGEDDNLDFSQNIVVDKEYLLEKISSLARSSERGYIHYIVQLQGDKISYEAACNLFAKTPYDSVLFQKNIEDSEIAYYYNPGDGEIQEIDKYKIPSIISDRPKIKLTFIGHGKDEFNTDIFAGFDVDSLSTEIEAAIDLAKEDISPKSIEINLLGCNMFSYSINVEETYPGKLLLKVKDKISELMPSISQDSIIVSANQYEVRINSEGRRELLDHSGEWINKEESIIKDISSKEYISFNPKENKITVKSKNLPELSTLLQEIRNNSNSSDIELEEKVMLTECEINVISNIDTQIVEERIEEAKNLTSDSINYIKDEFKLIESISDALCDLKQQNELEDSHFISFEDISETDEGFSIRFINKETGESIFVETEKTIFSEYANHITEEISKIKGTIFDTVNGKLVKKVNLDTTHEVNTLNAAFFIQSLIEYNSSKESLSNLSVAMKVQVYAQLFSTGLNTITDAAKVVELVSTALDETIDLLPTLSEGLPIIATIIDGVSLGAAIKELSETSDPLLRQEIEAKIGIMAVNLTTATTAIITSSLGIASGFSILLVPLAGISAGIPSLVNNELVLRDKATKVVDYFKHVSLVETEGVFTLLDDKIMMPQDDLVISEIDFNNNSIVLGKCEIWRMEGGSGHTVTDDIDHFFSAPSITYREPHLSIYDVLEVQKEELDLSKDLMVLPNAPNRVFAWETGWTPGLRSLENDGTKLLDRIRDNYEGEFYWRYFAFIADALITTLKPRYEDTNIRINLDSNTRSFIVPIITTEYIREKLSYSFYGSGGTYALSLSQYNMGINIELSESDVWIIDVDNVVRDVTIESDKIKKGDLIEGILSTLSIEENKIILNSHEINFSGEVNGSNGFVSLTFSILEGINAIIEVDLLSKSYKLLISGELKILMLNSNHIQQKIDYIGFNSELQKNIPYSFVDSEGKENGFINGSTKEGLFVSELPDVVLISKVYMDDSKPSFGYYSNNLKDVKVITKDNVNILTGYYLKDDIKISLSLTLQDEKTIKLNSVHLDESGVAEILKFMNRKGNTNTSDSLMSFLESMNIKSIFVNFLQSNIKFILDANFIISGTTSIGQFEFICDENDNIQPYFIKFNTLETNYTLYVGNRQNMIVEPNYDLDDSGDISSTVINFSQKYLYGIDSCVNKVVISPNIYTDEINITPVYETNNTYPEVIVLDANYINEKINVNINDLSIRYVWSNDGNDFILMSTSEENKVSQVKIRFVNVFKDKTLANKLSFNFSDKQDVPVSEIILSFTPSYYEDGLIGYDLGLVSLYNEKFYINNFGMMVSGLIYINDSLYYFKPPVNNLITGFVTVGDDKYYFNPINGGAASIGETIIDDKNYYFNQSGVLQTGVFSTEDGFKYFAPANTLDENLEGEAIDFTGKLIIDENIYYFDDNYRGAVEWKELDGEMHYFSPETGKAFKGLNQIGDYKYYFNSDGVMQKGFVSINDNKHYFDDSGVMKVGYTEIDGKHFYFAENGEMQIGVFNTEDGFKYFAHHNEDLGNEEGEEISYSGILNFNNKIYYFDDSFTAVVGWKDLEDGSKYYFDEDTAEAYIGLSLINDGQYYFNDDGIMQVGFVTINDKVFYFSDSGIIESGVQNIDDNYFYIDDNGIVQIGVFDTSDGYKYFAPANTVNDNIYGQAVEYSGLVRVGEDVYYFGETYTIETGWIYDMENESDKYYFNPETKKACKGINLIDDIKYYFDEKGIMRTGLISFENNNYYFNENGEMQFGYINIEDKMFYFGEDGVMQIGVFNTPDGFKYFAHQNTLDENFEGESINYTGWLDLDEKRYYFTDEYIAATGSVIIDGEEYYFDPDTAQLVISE
Yp Topo-I inh: inhibitors of Yersinia pestis topoisomerase I. Y. pestis Topo-I cleavage product accumulation, plate reader. activity, % at 10 µM. 360,000 tested, 0.064% active. AID 504884; in the data active = activity above about 50%, passing the limit was not always enough
FadD28 FP inh: inhibitors of Mycobacterium tuberculosis FadD28 bisubstrate binding. inhibition, % at 12.5 µM. 360,000 tested, 0.22% active. FadD28 bisubstrate probe binding, fluorescence polarization. AID 588549; in the data active = inhibition above about 8.5%, passing the limit was not always enough
Mtb BioA inh: inhibitors of Mycobacterium tuberculosis BioA enzyme; purified M. tuberculosis BioA enzyme, plate reader; inhibition, % at 9.99 µM; 360,000 tested, 0.096% active; in the data active = inhibition above about 40%
Vc quorum ag-2: inducers of V. cholerae quorum light production without autoinducers; V. cholerae BH1578 lux reporter, luminescence, 6 h; AID 602243; shares compounds with Vc quorum ag-1; 620 tested, under 10 active; activation, % at 50 µM; call rule not given here
HeLa tox: kills HeLa cells within 24 hours; shares compounds with Vc quorum ag-1; HeLa viability, CellTiter-Glo ATP luminescence; activity change, negative = cytotoxicity, % at 35 µM; 25 tested, under 10 active; AID 624140;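 active = signal drop with fitted half-maximal concentration at or below twice the highest valid dose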
Active calls of the source: *. Sampled rows, rich in hits. Any-hit rate of the full collection: about 0.61%.

COc1c(/C=C2\SC(=Nc3ccccc3Cl)NC2=O)cccc1[N+](=O)[O-] was read as Vc quorum ag-1 1, TcdB inh 0, Yp Topo-I inh -6, FadD28 FP inh -3 and Mtb BioA inh 4.
`CCn1c(CSc2nnc(-c3ccncc3)n2CCOC)nc2cc(C(=O)O)ccc21` gave Vc quorum ag-1 0, TcdB inh -4, Yp Topo-I inh 10, FadD28 FP inh 3 and Mtb BioA inh 1.
For CC(=O)Nc1ccc(N2CCCC2)cc1 the results were Vc quorum ag-1 25, Yp Topo-I inh -15, FadD28 FP inh 0 and Vc quorum ag-2 0.
CNC(=O)COC(=O)c1ccccc1NC(=O)c1ccco1 was read as Vc quorum ag-1 -2, TcdB inh 1, Yp Topo-I inh 7, FadD28 FP inh -2 and Mtb BioA inh 5.
`O=C(NC1CCCCC1)C(=O)c1c[nH]c2ccccc12` gave Vc quorum ag-1 474*, TcdB inh 2, Yp Topo-I inh 6, FadD28 FP inh 0, Mtb BioA inh -2 and Vc quorum ag-2 inactive.
O=C(N/N=C/c1cccnc1)c1cc2c(ccc3ccccc32)o1 was read as Yp Topo-I inh 15, FadD28 FP inh -5 and Mtb BioA inh 0.
Screening O=C(C1CCCCC1)N1CC(=O)N2[C@H](CO)[C@@H](c3ccc(C#CCc4ccccc4)cc3)[C@H]2C1 returned TcdB inh 0.
CN(CC(=O)NCCN1CCOCC1)S(=O)(=O)c1ccc(Cl)cc1 was read as Vc quorum ag-1 37*, TcdB inh 3, Yp Topo-I inh -4, FadD28 FP inh -1, Mtb BioA inh 0 and Vc quorum ag-2 1.
For CCC1Nc2ncnc(N3CCN(c4ccccc4)CC3)c2N(Cc2ccccc2)C1=O (stereo not given) the results were Vc quorum ag-1 6, TcdB inh 0, Yp Topo-I inh 14, FadD28 FP inh -2, Mtb BioA inh -3 and Vc quorum ag-2 0.
`CSc1nc2ncnc(N)c2[nH]1` gave Vc quorum ag-1 -1, TcdB inh 0, Yp Topo-I inh 5, FadD28 FP inh -3 and Mtb BioA inh -1.
Cc1ccc2nc(-c3ccc(SCC(=O)N4CCc5ccccc54)nc3)[nH]c2c1 was read as Vc quorum ag-1 0, TcdB inh 0, Yp Topo-I inh 27 and FadD28 FP inh -4.
For Cc1cc(OCC(=O)Nc2cccc(S(=O)(=O)N3CCCCC3)c2)ccc1Cl the results were Vc quorum ag-1 -1, TcdB inh -2, Yp Topo-I inh 31, FadD28 FP inh -1 and Mtb BioA inh -2.
`O=C(Nc1ccc2c(c1)[C@H]1C[C@H](CC(=O)N3CCOCC3)O[C@H](CO)[C@H]1O2)NC1CCCC1` gave TcdB inh 1 and Mtb BioA inh -2.
O=C(CN1C(=O)COc2ccccc21)c1ccc(Cl)cc1 was read as Vc quorum ag-1 17*, Yp Topo-I inh -7, FadD28 FP inh -5, Mtb BioA inh 2 and Vc quorum ag-2 1.
`CC(C)(C)c1ccc(-c2noc(CCC(=O)N3CCOCC3)n2)cc1` gave Vc quorum ag-1 -1, TcdB inh 5, Yp Topo-I inh 10 and FadD28 FP inh 0.
CC(C)c1ccc(OCC(=O)NC2CCCC2)cc1 was read as TcdB inh 1, Yp Topo-I inh 8, FadD28 FP inh -3, Mtb BioA inh 0 and Vc quorum ag-2 inactive.
CCOC(=O)/C=c1\s/c(=C\c2c(OC)ccc3ccccc23)c(=O)n1CC(=O)NCC1CCCO1 (stereo not given) was read as Vc quorum ag-1 inactive, TcdB inh 1, Yp Topo-I inh 7, FadD28 FP inh -2 and Mtb BioA inh -3.
C[C@@H]1CN([C@H](C)CO)C(=O)c2cc(C#CC3(O)CCCC3)cnc2O[C@@H]1CN(C)C(=O)C1CCC1 was read as TcdB inh 0 and Mtb BioA inh -2.
`CC(C)(C)c1ccc(C(=O)OCC(=O)NC2CC2)cc1` gave Vc quorum ag-1 26, TcdB inh 3, Yp Topo-I inh 3, FadD28 FP inh -3, Mtb BioA inh 0 and Vc quorum ag-2 18.
`COc1cccc(NC(=O)C2CC(=O)OC23CCOC(C)(C)C3)c1` (stereo not given) gave Vc quorum ag-1 18, Yp Topo-I inh 8, FadD28 FP inh 1, Mtb BioA inh 0 and Vc quorum ag-2 0.
